Assay outcomes: PubChem BioAssay, several laboratories
TRPM1 prom inh: MITF TRPM1 promoter inhibition in SK-MEL-5 cells. SK-MEL-5 TRPM1 promoter luciferase, 24 h. inhibition, % at 12.5 µM. hit rate 0.83% among 330,000. AID 488899;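 active = mean inhibition across replicates of 60% or more, whatever share of single replicates reaches that level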
KKLEB tox: CF airway cell cytotoxicity counter-screen; KKLEB CF airway cells viability, ATPlite luminescence, overnight; active compounds read low; cells stimulated with P. aeruginosa culture filtrate; activity change (cytotoxicity), % at 5 µM; hit rate 0.36% among 360,000;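 active = corrected activity change at or below -50% at 5 µM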
CF NFkB block: cystic fibrosis NF-kB activation inhibition; KKLEB NF-kB-GFP reporter, PAF-induced, GFP fluorescence overnight; inhibition, % at 5 µM; hit rate 0.86% among 360,000;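 active = at least 50% inhibition at 5 µM, scaled per plate between neutral and stimulator controls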;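 also: PAF is a Pseudomonas aeruginosa culture filtrate used as stimulus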
Shn3 3UTR inh: Schnurri-3 reporter inhibition in Clone20 osteoblasts. Clone20 osteoblast Shn3 3'UTR firefly luciferase, 24 h. inhibition, % at 12.5 µM. hit rate 0.52% among 360,000;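 active = mean inhibition of at least 75% with every replicate also reaching 75%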
HIF-2a block: blocks HIF-2a reporter activity | 786-0 RCC cells HIF-2a reporter, luciferase luminescence, overnight | inhibition, % at 18.8 µM | hit rate 0.72% among 360,000;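 active = inhibition of the luminescence signal of 40% or more relative to plate controls, in a single-dose primary screen at 18.75 µM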
Peg3 prom inh-1: Peg3 promoter activity inhibition. hit rate 1.7% among 360,000. HeLa PEG-Prom luciferase reporter, luminescence, overnight. AID 588405. inhibition, % at 20 µM;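 active = inhibition of at least 50% at 20 µM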
Peg3 prom inh-2: Peg3 promoter inhibition confirmation. shares compounds with Peg3 prom inh-1. inhibition, % at 20 µM. hit rate 84% among 1,300. HeLa PEG-Prom luciferase reporter, luminescence, overnight;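 active = at 20 µM dose, 40% or more inhibition averaged across four replicates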
Each line names hits and unclear results; the compound was inactive in the other large screens (follow-up assays come after a bar, where shown). This is a sample that favours compounds with a hit; in the whole collection about 2.7% have one here.

COc1ccc2[nH]c3c(c2c1)CCN1C(=O)C(CC(=O)NCCc2ccccn2)C[C@H](C(=O)N2CCCCC2)[C@@]31C (some centres undefined)	none
CCC[C@@H](CN1CCC[C@H]1CN1C(N)=NC[C@@H]1Cc1ccccc1)N1C[C@@H]([C@H](C)CC)N(CCCC2CCCC2)C1=N	Shn3 3UTR inh 93
Cc1cccc(C)c1-n1nnnc1C(c1ccnc2ccccc12)N1CCN(C/C=C/c2ccccc2)CC1 (centres undefined)	none (no result: TRPM1 prom inh)
CN(CC(=O)Nc1ccc(F)c(F)c1F)C(=O)Cc1ccc(S(=O)(=O)N2CCOCC2)s1	none
COC(=O)/C(=C\c1cc(OC)c(OC)c(OC)c1)c1nc2ccccc2[nH]1	none
Cc1cc(C2=NNC(=NC3CC3)SC2)c(C)n1Cc1ccco1	TRPM1 prom inh 91.3, HIF-2a block 80.2, Peg3 prom inh-1 86.0 | Peg3 prom inh-2 89.6
COc1ccccc1NC(=O)COc1cccc2c1CCNC2=O	none
CCN(CC)CCn1c2ccccc2c2cnc(N)c(C#N)c21	Peg3 prom inh-1 90.8 | Peg3 prom inh-2 93.6
COC(=O)c1c(NC(=O)CN2C(=O)C(=O)N(CC(C)C)C2=O)sc(C)c1C	none
CCOC(=O)c1c(C)oc2ccc(O)c(CN(C)C)c12	none
CCc1nc2c(OCCC3CCCCC3)cccn2c1N(C=O)Cc1ccccc1	Peg3 prom inh-1 66 (no result: TRPM1 prom inh)
c1ccc(N2CCN(c3nc4cc5c(cc4s3)OCCO5)CC2)cc1	none
Cc1csc2nc(COC(=O)c3ccc(Cl)c([N+](=O)[O-])c3)cc(=O)n12	Peg3 prom inh-1 59.2 | Peg3 prom inh-2 inactive
C=CCC[C@@H](Cc1ccc(F)cc1)C(=O)OC[C@@H](Cc1c[nH]c2ccccc12)NC(=O)[C@H](CC=C)CC(=O)N[C@H](CO)Cc1ccccc1	Peg3 prom inh-1 52 | Peg3 prom inh-2 inactive
Cn1c(-c2ccccc2)cc(=O)cc1-c1ccccc1	none (no result: TRPM1 prom inh)
Cc1ccc(NC(=O)CN(C)C(=O)Cc2ccc(Cl)c(Cl)c2)cc1	none
Cc1cccc(C)c1Nc1nnc(SCC(=O)NC2CCS(=O)(=O)C2)s1 (centres undefined)	none
CCCc1nc2c(=O)n(C)c(=O)nc-2n(C)n1	TRPM1 prom inh 104, CF NFkB block 97, Shn3 3UTR inh 97, HIF-2a block 80, Peg3 prom inh-1 104 | Peg3 prom inh-2 100
COCc1cccc(-c2csc(C(C)(NC(C)=O)c3ccc(OC)cc3)n2)c1 (centres undefined)	none (no result: TRPM1 prom inh)
CCc1ccccc1N(CC)C(=O)C1CCN(c2ncnc3c2nc2n3CCCCC2)CC1	Peg3 prom inh-1 56 | Peg3 prom inh-2 inactive
O=C(CSc1nc(-c2ccccc2)nc2c1CCCC2)N1CCOCC1	none
Cc1ccc(-c2ccc(CN3C(C)C(=O)N(Cc4cn(Cc5ccco5)nn4)CCS3(=O)=O)cc2)c(C)c1 (centres undefined)	none (no result: TRPM1 prom inh)
CCCc1ccc(-c2cc(C(=O)N3CCN(c4ccccn4)CC3)c3ccccc3n2)cc1	KKLEB tox -76
O=C(CCCOc1ccc(Cl)cc1Cl)N/N=C/c1ccccc1O	Peg3 prom inh-1 52.1
Cc1ccccc1CNC(=O)C1CCCN(c2nnc(C)c3c(C)n(-c4ccccc4)nc23)C1 (centres undefined)	TRPM1 prom inh 82, Peg3 prom inh-1 63 | Peg3 prom inh-2 81
COc1ccc2c(c1)[nH]c1c(=O)n(/N=C/C3C(C)C=C(C)CC3C)c(=O)[nH]c12 (centres undefined)	Peg3 prom inh-1 58 | Peg3 prom inh-2 45
CCN(CC)CCNC(=O)c1ccc(NC(=O)c2ccc(S(=O)(=O)N3CCCCCC3)cc2)cc1	none
O=C(Nc1nc2c(s1)CCCC2)c1ccc(S(=O)(=O)N2CCCc3ccccc32)cc1	none
NC(CCc1ccccc1)c1csc(Nc2nncc3ccccc23)n1 (centres undefined)	Peg3 prom inh-1 89.8 (no result: TRPM1 prom inh)
O=C(Nc1nc2cc3c(cc2s1)OCCO3)C1=COCCO1	TRPM1 prom inh 91, KKLEB tox -56, Shn3 3UTR inh 88, HIF-2a block 80, Peg3 prom inh-1 97 | Peg3 prom inh-2 82
CCCCC[C@H](O)/C=C/[C@H]1CCC(=O)[C@@H]1CCCCCCC(=O)N1CCCCC1CO (some centres undefined)	Peg3 prom inh-1 63
CCCCC(=O)NC(c1ccccc1Cl)c1ccc2cccnc2c1O (centres undefined)	TRPM1 prom inh 71, Shn3 3UTR inh 88, Peg3 prom inh-1 58 | Peg3 prom inh-2 65
C[C@@H](NC(=O)[C@@H]1Cc2ccccc2CN1C(=O)OC(C)(C)C)C(=O)NC1CCCC1	none
Cc1ccc(S(=O)(=O)NCCC(=O)Nc2ncccc2O)cc1C	none
CCOc1ccccc1NC(=O)c1oc2ccccc2c1NC(=O)C1CCCO1 (centres undefined)	Peg3 prom inh-1 74 | Peg3 prom inh-2 inactive
COC(=O)c1cc(=O)n(Cc2ccc(F)cc2)c(=NCc2ccc(F)cc2)s1	none
C#CCOc1ccc(C2C3=C(COC3=O)Nc3cc4c(cc32)OCO4)cc1OC (centres undefined)	none
O=C(CCCc1nc2ccccc2s1)Nc1nccs1	none
CC(=O)NC(c1ccccc1)c1cc(Cl)c2cccnc2c1O (centres undefined)	Peg3 prom inh-1 51 | Peg3 prom inh-2 65
NC(Cc1ccc(Cl)cc1)c1csc(NC(=O)NCCc2ccccc2)n1 (centres undefined)	Peg3 prom inh-1 96 (no result: TRPM1 prom inh)
Cn1cc(S(=O)(=O)N2CCOCC2)cc1C(=O)O	none
Fc1ccc2[nH]c3c(N4CCc5ccccc5C4)ncnc3c2c1	Shn3 3UTR inh 87 (no result: TRPM1 prom inh)
CC[C@]12c3[nH]c4cc(CCC(=O)N(C)C)ccc4c3CCN1C(=O)[C@@H](CC(=O)NC(C)(C)C)C[C@@H]2C(=O)N1CCN(C(=O)c2ccco2)CC1	none
CC(=O)[C@@]1(O)CC[C@H]2[C@@H]3C[C@H](C)C4=CC(=O)C=C[C@]4(C)[C@@]3(F)[C@@H](O)C[C@@]21C	CF NFkB block 72
O=C(CNC(=O)c1ccc(Cl)cc1Cl)OCN1C(=O)c2ccccc2C1=O	none
CC(=O)NC(c1ccc(C(C)C)cc1)c1ccc2cccnc2c1O (centres undefined)	TRPM1 prom inh inconclusive, Shn3 3UTR inh 92, Peg3 prom inh-1 57 | Peg3 prom inh-2 70
O=C(CCCN1C(=O)/C(=C/c2cccc(Br)c2)SC1=S)Nc1ccccn1	HIF-2a block 66, Peg3 prom inh-1 62
CC(CC(=O)N(C)c1c(N)n(Cc2ccccc2)c(=O)[nH]c1=O)c1ccccc1 (centres undefined)	none
CCCCC1=NN2CCS(=O)(=O)N=C2S1	none
CCN1CCCC1CN(Cc1cc2ccc(C)cc2[nH]c1=O)C(=S)Nc1ccc(OC)cc1 (centres undefined)	Peg3 prom inh-1 63.1 | Peg3 prom inh-2 79.6
Cc1ccc(-n2[nH]c(=O)c(-c3ccccn3)c2C)cc1	TRPM1 prom inh 83, HIF-2a block 73, Peg3 prom inh-1 73 | Peg3 prom inh-2 59
CC1=CC(C)[C@H](/C=N/n2c(=O)[nH]c3c([nH]c4ccc(Br)cc43)c2=O)C(C)C1 (some centres undefined)	Peg3 prom inh-1 93 | Peg3 prom inh-2 55
CC(C)Sc1nc(-c2cccs2)nc2cc(Cl)ccc12	none (no result: TRPM1 prom inh, KKLEB tox, CF NFkB block, Shn3 3UTR inh, Peg3 prom inh-1)
